24 compounds from PubChem BioAssay (NCATS) can be followed below.

Each structure is given as a SMILES string. Results with a measured potency or affinity are listed apart. A number with no mark means an inactive call. No rule for the calls is given here.
Also: 0% is about no effect.

For this experiment the following is noted: Ebola virus entry assay, green fluorescence channel.
For `CCc1cccc2c3c([nH]c12)C(CC)(CC(=O)O)OCC3` (centres undefined), the efficacy is 8.5%.

For `CC(=C(CCOC(=O)C(C)C)SSC(CCOC(=O)C(C)C)=C(C)N(C=O)Cc1cnc(C)nc1N)N(C=O)Cc1cnc(C)nc1N`, the efficacy is -18%.

`CC(C)C(=O)OCc1cccc(OC(=O)[C@@H]2N3C(=O)[C@@H](NC(=O)Cc4ccccc4)[C@H]3SC2(C)C)c1`: the efficacy is -28.9%.

With `CC(C)[C@@H]1CC[C@@H](C)CC1=O`, the efficacy was -22.8%.

Regarding `NC[C@H]1O[C@H](O[C@H]2[C@H](O)[C@@H](O[C@H]3O[C@H](CO)[C@@H](O)[C@H](N)[C@H]3O)[C@H](N)C[C@@H]2N)[C@H](N)[C@@H](O)[C@@H]1O`, the efficacy is -12.5%.

On to `CCCn1cnc2c1c(=O)n(CCCCC(C)=O)c(=O)n2C`, for which the efficacy is 33.9%.

Take `O=C1NC(=O)[C@@]2(CCOc3ccc(F)cc32)N1`: the efficacy is -52%.

For the compound `CCN(CC)CCNC(=O)c1cc(Br)c(N)cc1OC`, the efficacy was 15.9%.

As for `CC1(C)[C@@H](OC(=O)CCC(=O)O)CC[C@]2(C)[C@H]3C(=O)C=C4[C@@H]5C[C@@](C)(C(=O)O)CC[C@]5(C)CC[C@@]4(C)[C@]3(C)CC[C@@H]12`, the efficacy was 12.7%.

As for `CC(=O)Nc1ccc(OCCOCCOc2ccc(NC(C)=O)cc2)cc1`, the efficacy was 20.2%.

On to `COc1ccnc2c1CCCCC2S(=O)c1nc2ccccc2[nH]1` (centres undefined), for which the efficacy is -22.9%.

Take `O=C(OCC(O)CO)c1ccccc1Nc1ccnc2c(C(F)(F)F)cccc12` (centres undefined): the efficacy is 31.1%.

For `CCCCN1CCCC[C@H]1C(=O)Nc1c(C)cccc1C`, the efficacy was 30%.

Turning to `CC(=O)Oc1ccc(C2(c3ccc(OC(C)=O)cc3)C(=O)Nc3ccccc32)cc1`, the efficacy was -16%.

Regarding `O=C1Cc2cc(Cl)ccc2N1`, the efficacy is -20.6%.

`CC[N+]1(CC)CCC(=C(c2ccccc2)c2ccccc2)C1C` (centres undefined): the efficacy was 13%.

Turning to `COc1ccc2cc(C=O)ccc2c1`, the efficacy was -11.5%.

As for `NS(=O)(=O)c1cc2c(cc1Cl)CN(C1CCCCC1)C2=O`, the efficacy is 30.3%.

With `C=C(C)C(=O)OCC(O)CO` (centres undefined), the efficacy was -24.2%.

`COc1cc(OC)cc(OC)c1`: the efficacy was -13.9%.

For the compound `OC(CN1CCC(Cc2ccc(F)cc2)CC1)c1ccc(Cl)cc1` (centres undefined), the efficacy is -10%.

On to `COCc1c(C(C)C)nc(C(C)C)c(/C=C/[C@@H](O)C[C@@H](O)CC(=O)O)c1-c1ccc(F)cc1`, for which the efficacy was 9.5%.

For the compound `CC1(C)[C@@H]2CC[C@@]1(C)C(=O)C2`, the efficacy is 9.79%.

As for `CC(O)Cn1cnc2c1c(=O)n(C)c(=O)n2C` (centres undefined), the efficacy was 6.04%.
